In the supplement of paper PMC11417369:
± gives the standard deviation of the averaged measurements. In all, about 25,000 sequences were measured (“ln(normalized median fluorescence intensity)”: median about 7.9, highest 2% from about 11 on). The list comes from a sample in which the highest values are over-represented; it also holds similar and randomly drawn sequences.

Tested on: PfAP2-I AP2 domain 3 (GST-tagged)
Experiment: gcPBM binding intensity (ln(normalized median fluorescence intensity)); higher = stronger DNA binding
Summary of the method: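 Alexa488 anti-GST antibody, scanned at 488 nm, detected GST-tagged P. falciparum DNA-binding domains that had been expressed in E. coli and incubated for 1 h on an Agilent 4 × 180k array. The array carried primer-extended double-stranded 36-bp intergenic genomic probes and negative controls. Binding intensity is the highest Masliner-normalised natural-log median intensity across replicate spots of either orientation of each probe.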

Sequence | gcPBM binding intensity (ln)
AGAATTTTAGATTTAGCACACATTTTTTTTTTTTTT [CACACA_site4081] | 8.34 ± 0.45
ATATATAATTCCCAAGTGCATTTATTTTAATTATTA | 10.2 ± 0.12
TATAATATAATATATGCACACAAATATGTATATATG [CACACA_site8664] | 8.86 ± 0.085
TTTTTTTCATAATATACACACAAAAAAAAAAAAAAA [CACACA_site3224] | 8.12 ± 0.68
TAATATTTTAATTGTGTGCACATTAATATTATAAAA | 10.1 ± 0.16
TTTGTTTTTTTGAGAGTGCAATATATATAAAAAGGG [GTGCAC_site9691] | 11.2 ± 0.64
ATCGGTAATATTAACACACACATTTATTTATATTTA [CACACA_site6638] | 7.96 ± 0.58
AAAAAAAAAAAATACGTGCACTATGATATATTATAT | 11.4 ± 0.36
GGTATATTAAAATAGGTGCATAAAACTAAGAGAAAA [GTGCAC_site9781] | 11.3 ± 0.54
GAGATTTATTTATGTGCACACTAGAACAATTGGATC [CACACA_site2090] | 9.99 ± 0.42
ATTATATACAAATAAAGTACATAAACAAATTCAGAA [XGTACX_site1187] | 7.77 ± 0.47
TATATATATTTATGCACACAAAATATATTATATAAT [CACACA_site5955] | 9.86 ± 0.38
AATTAATGGCTAAAGGTGCACAATATATATATTACA | 11.3 ± 0.19
TATTATAATATATTTGTGCACATAATATCTCCGCTA [GTGCAC_site9799] | 10.91 ± 0.049
ATTTATATTACCCTTGCATGTAGGTGCAATTTTTTT [TGCATGCA_site757] | 10.64 ± 0.085
TAAAAATAAAGAAAATGTACATAAATAAAAATAAAG [XGTACX_site2279] | 8.14 ± 0.69
TTAAAAGTTATGGATACACACATATAAATATAGATT [CACACA_site7175] | 7.57 ± 0.42
TTTTTTATTGTGATACGTATATTATTTTATGATAAA [CACACA_negctrl_site1591] | 8.04 ± 0.6
AAAAAAAAAAAACACACACACACACCGATACATACA [CACACA_site8849] | 7.92 ± 0.45
ATTAAAAGTTTATACAAATAAAAAACAAAACAAAAA [CACACA_negctrl_site1030] | 7.7 ± 0.55
TATATATATATATATGTGCACTGGACATATTTTTAT [GTGCAC_site9721] | 10.09 ± 0.099
TTTTTTTTGATATATACACACAATAAATAAATATAA [CACACA_site7400] | 7.78 ± 0.39
AATAATAATAAAAATAAACACACATATATATGTATA [CACACA_site8928] | 7.57 ± 0.28
TATTTTTATAAGAGCATGCACTGTTTAAAATGGTAT | 8.37 ± 0.45

Sequence | gcPBM binding intensity (ln)
AAATTACCCATCCATACACACATATTTTTTTTAATT [CACACA_site2189] | 7.96 ± 0.64
GAAATAAATATAATATATATATATATATATATATGT [TGCATGCA_negctrl_site216] | 8.25 ± 0.38
AACTATTTTATTATATGTACTTACGAATTTATAAAA [XGTACX_site5262] | 7.87 ± 0.35
TAAATAGTTATAAAAGTGCAAAAAAAAAAAAAAAAA [GTGCAC_site9550] | 10.1 ± 0.53
TTTTTTTTTTCTTTTTGTACATATTCATAACAAGTA [XGTACX_site2784] | 8.12 ± 0.5
TAAATTATTATCCCCTCACACACAAAAATAAAAAGA [CACACA_site2886] | 8.56 ± 0.25
TTTATTTATTAATACACACACACACCCCCACAAAAT [CACACA_site240] | 9.96 ± 0.2
CTGTACACTTAAACGGTGCAAAAAGAAAAAAAAGAA | 11 ± 0.38
CAAAATATTTTTATAACACACATATATATAATGTGC [CACACA_site4767] | 7.8 ± 0.52
CATAACATAAAATAGGTGCACAAAAATTGTAATTGA | 11.37 ± 0.021
ACCCATTGCTCACGTGCACACATAGAAAAATAATTC [CACACA_site4389] | 10.7 ± 0.16
TTTATATTTATGTAGGTGCATTTGTTTACAACATAT [GTGCAC_site9511] | 10.8 ± 0.71
TATAAATTTATAAATAGTACATATATTTATATATAT [XGTACX_site6433] | 8.12 ± 0.64
TTTTTCCTATTTTTAGTGCACATATAAATAAATAAA [GTGCAC_site9821] | 11.6 ± 0.23
GTTATAACTCAAATATGTACATATTATAAAACATAT [XGTACX_site6693] | 7.92 ± 0.47
TTTAATTAAATATGTATATATATTCATGTATGTATA [GTGCAC_negctrl_site14] | 7.68 ± 0.26
AGAATATAATTTTTATGTACATATATTAAATATATT [XGTACX_site8521] | 7.6 ± 0.37
AAAAAAAATAAAAATATATATATATATATATAAATA [GTGCAC_negctrl_site676] | 7.82 ± 0.53
GTTGTGTAATTCGTAACACACATAAAATATATATAA [CACACA_site6059] | 7.76 ± 0.48
TTTTATTAAAACCACGCATGCAGAGGAAACGGTGAG [TGCATGCA_site1029] | 8.45 ± 0.64
GTTAATCACCATGTGGTGCATATAAGGGCATATTAT [GTGCAC_site9748] | 11 ± 0.55
CATAATACATATAACACACACAATTATACATAAAAT [CACACA_site3233] | 7.88 ± 0.33
TATGTATATATTTACGCATGCTACTCTATTTTGAGA [TGCATGCA_site990] | 7.64 ± 0.48
GAAAATAAAATATTAGTGCATTATTTGATCAATAAT | 11.3 ± 0.73

Sequence | gcPBM binding intensity (ln)
AAAAAGAATATAAGTAGTACAGTGCATATAATAATT [XGTACX_site617] | 10.3 ± 0.37
ACTTATTTCGATATGTGTACTTAATATATATATTTA [XGTACX_site6616] | 7.89 ± 0.39
TATATTTATGTATATGTGCACATAAATTTAAGAATG [GTGCAC_site9512] | 9.68 ± 0.19
AAATAAAATAATAAAACATGCAAAAATAATGATTTA [TGCATGCA_site415] | 7.71 ± 0.76
ATATATATATATATTACACACTTTTTCTTTTTTTTT [CACACA_site2780] | 9.41 ± 0.35
AAAAATAAACAATATATAGTTATATATATATATATA [TGCATGCA_negctrl_site82] | 9.29 ± 0.69
TTAAAAGAATATAATGCACACATTATTTTATTTTAT [CACACA_site3772] | 10.9 ± 0.73
ATCTGTCGACAGGACAGTACACAGTAGCCAGTAACT [XGTACX_site2001] | 7.63 ± 0.76
AAAAAAAAAAAACACACACACACACCCAAATATATA [CACACA_site150] | 7.91 ± 0.2
GTACACCTATAATATACACACAACAAATATGCACAT [CACACA_site6603] | 9.64 ± 0.39
TTTATTTTATTCACTATCATAAGCAAAACTTAAACA [GTGCAC_negctrl_site287] | 7.6 ± 0.4
AGAAAAAAAAAAAAAAAAAAAAAATTGAATATATAT [TGCATGCA_negctrl_site55] | 7.67 ± 0.81
TATAATTATATTTGGAGTACAAATTTTTTTTTTTTT [XGTACX_site7494] | 7.765 ± 0.007
TTCTTTGTAGTATATTAACACACAACTGTTTATAAT [CACACA_site9305] | 8.02 ± 0.59
TATTGGATCACACAAAAATGTATAAATAAATAGAAA [TGCATGCA_negctrl_site490] | 7.7 ± 0.61
TATATATATATATATGCATGTACATATATTTGTTAT [TGCATGCA_site379] | 9.45 ± 0.14
TAAAAAAAAAAGTATACACACTTCTTAATGTCAACA [CACACA_site4818] | 7.36 ± 0.46
ATATATATATATTTCGTGCACTGATAATATTATTTT | 11.2 ± 0.35
TAAAACACTCATGGCACACATAAAACATTTTTATGA [CACACA_site3574] | 8.18 ± 0.24
AAAAAAAAAAAAAGGTGTACATGCAAAATAAATTCT [XGTACX_site4592] | 8.56 ± 0.35
TACCCTTGCATGTAGGTGCAATTTTTTTTTTTTTTT | 10.6 ± 0.35
AAAATTAAAAATAACACACACATATTTATATTTATA [CACACA_site7329] | 7.59 ± 0.4
TAAAAAATTAATAAAGTGCATAAATATTACAATATT | 10.3 ± 0.4
AATTTTTTTTTCTTTTGTACGTAAATATGTGTAGGC [XGTACX_site215] | 8.33 ± 0.26

Sequence | gcPBM binding intensity (ln)
TATTTTTTTTGTTAGGTGCATTTACATTTATTTTTA | 10.8 ± 0.61
AAAAAATATACATATACACACATATGTATATATAAT [CACACA_site8676] | 7.57 ± 0.31
AATATAAGGATATATACACACATAAATACATACATA [CACACA_site7859] | 7.67 ± 0.59
TATATATATATATATGTGCACATTTATTGCCTTTGC | 9.76
ATATAATATTAGTGCACACACAAAAATGTACTAAAC [CACACA_site632] | 11.3 ± 0.54
GTTTTATAAAAAGGCGCACACATATACATAAATATA [CACACA_site1864] | 8.47 ± 0.37
TAATTATTCTATTAAGTGCATATATTTTTAAAAAGA | 9.89 ± 0.3
ATTGTATTAAAATGCACACATATCAAGAGGAATTTT [CACACA_site283] | 9.095 ± 0.064
AATATATAATATATATGTACTTATATATAAAAGATA [XGTACX_site7635] | 7.8 ± 0.21
TAAGAAATAAATAGTACACACATAGACACCCACCCA [CACACA_site8429] | 8.65 ± 0.54
GCATATATGGATATATAGGTATATATAAATGCAATA [GTGCAC_negctrl_site24] | 7.82 ± 0.71
TAAATATATATCATCACACACACATACATAAATATA [CACACA_site183] | 7.72 ± 0.47
TATAATAAATCAAATGCACACACACTAATAAAAAAA [CACACA_site7937] | 9.15 ± 0.11
TTATGTTCTTAATGCACACTTATAAGTATCTTATAA [CACACA_site1394] | 10.99 ± 0.028
TCTTTATATCATCTTTCTAAATATATATATATATAA [CACACA_negctrl_site77] | 7.84 ± 0.55
TATAATATTAATGACTGTACTCATACGTATATTTAT [XGTACX_site5493] | 7.79 ± 0.3
ATTTTTTTTTTTTTTTTGGGGGGGTATACTTTTAAA [CACACA_negctrl_site1020] | 11.6 ± 0.4
CATATAAGAATCTTCTGTACTTATAAGAAAAGACAT [XGTACX_site8135] | 7.89 ± 0.48
TTATCATTTGCCATTGTGCACTTATATGCTCACATT | 10.97 ± 0.028
AAAAGTCTCTTTTTAGTGCACATTTTATTTAAATAT | 11.32 ± 0.078
ATACATACATATGTATGTACGTATGTATGTATGTAT [XGTACX_site3853] | 8 ± 0.2
